# How the values were obtained:
# Assay in all cases: DAPPL (digital affinity profiling via proximity ligation, sequencing); 10 mM Tris-HCl pH 7.5, 50 mM NaCl, 1 mM DTT, 4% glycerol, room temperature, 30 min; GST-TFs on glutathione beads, 16-mer random dsDNA library, 0.1% formaldehyde crosslink after washing; high values mean tight binding
# FLI1 = biological target: T1, FLI1 (Homo sapiens, UniProt Q01543 1-452); conditions: protein: recombinant; tags: N-terminal GST; dsDNA, one strand shown
# T1 sequence: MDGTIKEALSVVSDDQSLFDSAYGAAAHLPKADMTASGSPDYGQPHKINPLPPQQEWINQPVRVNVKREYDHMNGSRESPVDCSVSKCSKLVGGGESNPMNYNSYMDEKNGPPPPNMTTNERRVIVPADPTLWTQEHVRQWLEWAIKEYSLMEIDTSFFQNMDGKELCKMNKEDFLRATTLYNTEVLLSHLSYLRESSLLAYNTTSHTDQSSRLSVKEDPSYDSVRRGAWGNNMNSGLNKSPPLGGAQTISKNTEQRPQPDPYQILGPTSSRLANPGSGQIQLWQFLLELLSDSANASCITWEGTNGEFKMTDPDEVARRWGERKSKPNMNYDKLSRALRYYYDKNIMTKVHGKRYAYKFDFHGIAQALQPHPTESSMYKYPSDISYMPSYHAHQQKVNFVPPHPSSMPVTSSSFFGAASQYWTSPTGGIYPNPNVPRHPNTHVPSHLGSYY
# Outline: (§1)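 The binding signal reported is, for every hexamer, its read frequency for a factor over its read frequency for the tag-only sample. Reads came from pools of yeast-expressed, GST-fused human transcription factors on glutathione beads, barcoded with DNA and mixed with that sample, which were incubated with 200 nmole of a random double-stranded 16-mer DNA library in Tris/NaCl/DTT/glycerol buffer at room temperature for 30 min. After washing, the pools were crosslinked with 0.1% formaldehyde, proximity-ligated with BsaI/T4 ligase for 1 h at 37 °C, PCR-amplified and sequenced on an Illumina NextSeq500.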
# ELK1 = biological target: T2, ELK1 (Homo sapiens, UniProt P19419 1-428); conditions: protein: recombinant; tags: N-terminal GST; dsDNA, one strand shown
# T2 sequence: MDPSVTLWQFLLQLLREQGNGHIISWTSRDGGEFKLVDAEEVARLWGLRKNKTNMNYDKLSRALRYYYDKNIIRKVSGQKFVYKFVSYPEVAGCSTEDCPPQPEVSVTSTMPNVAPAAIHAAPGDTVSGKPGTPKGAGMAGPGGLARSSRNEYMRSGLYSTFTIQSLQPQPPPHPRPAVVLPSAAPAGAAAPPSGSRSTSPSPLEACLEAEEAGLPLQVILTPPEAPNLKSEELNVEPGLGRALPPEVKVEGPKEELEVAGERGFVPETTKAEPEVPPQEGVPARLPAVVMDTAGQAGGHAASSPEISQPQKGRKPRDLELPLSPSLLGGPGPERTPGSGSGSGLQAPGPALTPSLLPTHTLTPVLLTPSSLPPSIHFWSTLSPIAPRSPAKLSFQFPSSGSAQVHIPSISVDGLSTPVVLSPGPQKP
# Outline: as §1
# GABPA = biological target: T3, GABPA (Homo sapiens, UniProt Q06546 1-454); conditions: protein: recombinant; tags: N-terminal GST; dsDNA, one strand shown
# T3 sequence: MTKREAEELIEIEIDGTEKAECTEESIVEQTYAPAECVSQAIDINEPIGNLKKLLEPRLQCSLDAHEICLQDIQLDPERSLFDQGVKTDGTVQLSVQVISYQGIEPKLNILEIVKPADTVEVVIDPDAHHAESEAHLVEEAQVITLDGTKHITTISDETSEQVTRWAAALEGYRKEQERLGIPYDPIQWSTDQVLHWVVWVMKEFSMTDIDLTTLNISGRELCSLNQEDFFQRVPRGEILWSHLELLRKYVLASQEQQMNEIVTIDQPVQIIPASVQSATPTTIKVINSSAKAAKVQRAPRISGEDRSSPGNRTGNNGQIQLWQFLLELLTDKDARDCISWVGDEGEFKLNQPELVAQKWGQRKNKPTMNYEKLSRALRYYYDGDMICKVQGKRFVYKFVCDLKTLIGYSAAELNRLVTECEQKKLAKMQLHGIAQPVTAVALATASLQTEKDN
# Outline: as §1
# ERG = biological target: T4, ERG (Homo sapiens, UniProt P11308 1-479); conditions: protein: recombinant; tags: N-terminal GST; dsDNA, one strand shown
# T4 sequence: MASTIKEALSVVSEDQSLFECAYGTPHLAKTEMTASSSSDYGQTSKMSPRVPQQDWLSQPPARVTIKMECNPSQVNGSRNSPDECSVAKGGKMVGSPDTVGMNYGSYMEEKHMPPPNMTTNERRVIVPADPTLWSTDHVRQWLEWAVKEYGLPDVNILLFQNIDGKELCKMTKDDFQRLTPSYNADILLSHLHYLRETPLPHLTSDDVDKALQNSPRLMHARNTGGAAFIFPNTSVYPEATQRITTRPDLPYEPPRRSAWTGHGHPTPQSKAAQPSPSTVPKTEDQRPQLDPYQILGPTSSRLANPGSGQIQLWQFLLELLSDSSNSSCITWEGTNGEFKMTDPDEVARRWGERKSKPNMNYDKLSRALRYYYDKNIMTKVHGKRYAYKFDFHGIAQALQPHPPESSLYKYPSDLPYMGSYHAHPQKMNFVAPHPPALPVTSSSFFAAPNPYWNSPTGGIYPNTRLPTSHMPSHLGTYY
# Outline: as §1
# ELF1 = ELF1 (Homo sapiens, UniProt P32519 1-619); conditions: protein: recombinant; tags: N-terminal GST; dsDNA, one strand shown
# Outline: as §1
# EHF = biological target: T5, EHF (Homo sapiens, UniProt Q9NZC4 1-300); conditions: protein: recombinant; tags: N-terminal GST; dsDNA, one strand shown
# T5 sequence: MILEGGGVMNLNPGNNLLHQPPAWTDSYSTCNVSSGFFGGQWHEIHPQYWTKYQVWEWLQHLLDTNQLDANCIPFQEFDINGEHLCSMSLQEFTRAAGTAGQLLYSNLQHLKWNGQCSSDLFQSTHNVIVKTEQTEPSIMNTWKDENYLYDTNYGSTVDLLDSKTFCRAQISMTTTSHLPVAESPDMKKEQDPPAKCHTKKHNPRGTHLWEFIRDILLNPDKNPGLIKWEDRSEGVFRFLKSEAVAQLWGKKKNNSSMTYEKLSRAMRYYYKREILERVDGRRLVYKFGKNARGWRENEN
# Outline: as §1
# SPI1 = SPI1 (Homo sapiens, UniProt P17947 1-270); conditions: protein: recombinant; tags: N-terminal GST; dsDNA, one strand shown
# Outline: as §1
# ELK3 = biological target: T6, ELK3 (Homo sapiens, UniProt P41970 1-407); conditions: protein: recombinant; tags: N-terminal GST; dsDNA, one strand shown
# T6 sequence: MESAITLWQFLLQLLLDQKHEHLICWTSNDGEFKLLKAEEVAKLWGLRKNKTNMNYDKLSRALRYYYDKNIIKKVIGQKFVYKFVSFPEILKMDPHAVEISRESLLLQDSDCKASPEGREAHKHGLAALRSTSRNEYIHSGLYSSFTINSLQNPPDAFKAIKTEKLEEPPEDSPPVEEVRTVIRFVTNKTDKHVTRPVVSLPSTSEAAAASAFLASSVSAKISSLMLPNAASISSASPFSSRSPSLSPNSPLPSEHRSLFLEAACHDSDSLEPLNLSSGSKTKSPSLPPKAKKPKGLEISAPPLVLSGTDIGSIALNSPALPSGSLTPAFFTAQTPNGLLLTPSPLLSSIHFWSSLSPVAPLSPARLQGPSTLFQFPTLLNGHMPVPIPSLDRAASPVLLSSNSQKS
# Outline: as §1
# FEV = biological target: T7, FEV (Homo sapiens, UniProt Q99581 1-238); conditions: protein: recombinant; tags: N-terminal GST; dsDNA, one strand shown
# T7 sequence: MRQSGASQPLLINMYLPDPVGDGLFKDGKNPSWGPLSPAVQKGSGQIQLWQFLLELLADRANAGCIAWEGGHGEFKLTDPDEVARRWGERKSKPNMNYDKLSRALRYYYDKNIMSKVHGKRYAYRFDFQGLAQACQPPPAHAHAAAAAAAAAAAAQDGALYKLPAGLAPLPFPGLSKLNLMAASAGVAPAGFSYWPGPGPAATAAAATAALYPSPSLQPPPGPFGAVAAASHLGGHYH
# Outline: as §1
# ETV5 = ETV5 (Homo sapiens, UniProt P41161 1-510); conditions: protein: recombinant; tags: N-terminal GST; dsDNA, one strand shown
# Outline: as §1
# HSF1 = HSF1 (Homo sapiens, UniProt Q00613 1-529); conditions: protein: recombinant; tags: N-terminal GST; chain copies: 3; dsDNA, one strand shown
# Outline: as §1
# SPIC = biological target: T8, SPIC (Homo sapiens, UniProt Q8N5J4 1-248); conditions: protein: recombinant; tags: N-terminal GST; dsDNA, one strand shown
# T8 sequence: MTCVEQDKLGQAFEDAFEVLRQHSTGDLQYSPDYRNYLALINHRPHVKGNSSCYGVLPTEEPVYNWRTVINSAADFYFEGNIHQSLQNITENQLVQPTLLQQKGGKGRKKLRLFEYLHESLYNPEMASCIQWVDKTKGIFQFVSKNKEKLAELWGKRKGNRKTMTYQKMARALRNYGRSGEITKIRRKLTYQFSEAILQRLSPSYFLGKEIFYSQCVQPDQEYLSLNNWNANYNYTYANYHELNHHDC
# Outline: as §1
# ELF4 = ELF4 (Homo sapiens, UniProt Q99607 1-663); conditions: protein: recombinant; tags: N-terminal GST; dsDNA, one strand shown
# Outline: as §1
# ELK4 = biological target: T9, ELK4 (Homo sapiens, UniProt P28324-2 1-405); conditions: protein: recombinant; tags: N-terminal GST; dsDNA, one strand shown
# T9 sequence: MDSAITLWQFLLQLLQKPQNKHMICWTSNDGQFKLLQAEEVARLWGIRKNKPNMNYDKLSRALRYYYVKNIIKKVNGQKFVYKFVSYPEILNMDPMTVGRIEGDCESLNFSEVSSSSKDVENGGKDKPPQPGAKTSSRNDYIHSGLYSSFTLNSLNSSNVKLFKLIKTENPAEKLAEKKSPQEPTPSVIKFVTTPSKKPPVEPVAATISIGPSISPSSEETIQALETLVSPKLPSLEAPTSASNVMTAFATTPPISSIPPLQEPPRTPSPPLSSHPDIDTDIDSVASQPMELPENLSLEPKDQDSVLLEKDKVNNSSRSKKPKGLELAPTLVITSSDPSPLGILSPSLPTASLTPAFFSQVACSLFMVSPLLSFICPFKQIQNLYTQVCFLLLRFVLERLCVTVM
# Outline: as §1
# ETV2 = biological target: T10, ETV2 (Homo sapiens, UniProt O00321 1-342); conditions: protein: recombinant; tags: N-terminal GST; dsDNA, one strand shown
# T10 sequence: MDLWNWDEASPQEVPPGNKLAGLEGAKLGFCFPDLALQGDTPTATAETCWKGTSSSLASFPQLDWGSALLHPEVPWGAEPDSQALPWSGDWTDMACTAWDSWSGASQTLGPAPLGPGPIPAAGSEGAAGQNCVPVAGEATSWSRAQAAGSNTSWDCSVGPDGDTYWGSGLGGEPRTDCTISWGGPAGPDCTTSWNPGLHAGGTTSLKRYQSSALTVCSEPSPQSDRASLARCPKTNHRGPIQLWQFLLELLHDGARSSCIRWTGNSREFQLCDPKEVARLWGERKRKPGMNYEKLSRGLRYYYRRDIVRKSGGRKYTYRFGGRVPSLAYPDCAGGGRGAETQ
# Outline: as §1
# ELF3 = biological target: T11, ELF3 (Homo sapiens, UniProt P78545 1-371); conditions: protein: recombinant; tags: N-terminal GST; dsDNA, one strand shown
# T11 sequence: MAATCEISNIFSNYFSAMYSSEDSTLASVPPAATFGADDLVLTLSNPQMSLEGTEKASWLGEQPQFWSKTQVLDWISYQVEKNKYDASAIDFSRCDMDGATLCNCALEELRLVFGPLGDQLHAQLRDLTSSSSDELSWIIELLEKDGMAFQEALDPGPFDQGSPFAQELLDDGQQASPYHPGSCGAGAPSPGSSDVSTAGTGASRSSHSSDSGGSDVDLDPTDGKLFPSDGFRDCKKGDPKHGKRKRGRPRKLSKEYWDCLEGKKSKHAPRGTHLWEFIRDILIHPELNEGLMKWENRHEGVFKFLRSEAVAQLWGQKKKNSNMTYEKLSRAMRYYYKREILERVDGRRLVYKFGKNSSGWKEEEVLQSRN
# Outline: as §1
# ETV1 = ETV1 (Homo sapiens, UniProt P50549 1-477); conditions: protein: recombinant; tags: N-terminal GST; dsDNA, one strand shown
# Outline: as §1
# Chain of HSF1 (Q00613 whole entry): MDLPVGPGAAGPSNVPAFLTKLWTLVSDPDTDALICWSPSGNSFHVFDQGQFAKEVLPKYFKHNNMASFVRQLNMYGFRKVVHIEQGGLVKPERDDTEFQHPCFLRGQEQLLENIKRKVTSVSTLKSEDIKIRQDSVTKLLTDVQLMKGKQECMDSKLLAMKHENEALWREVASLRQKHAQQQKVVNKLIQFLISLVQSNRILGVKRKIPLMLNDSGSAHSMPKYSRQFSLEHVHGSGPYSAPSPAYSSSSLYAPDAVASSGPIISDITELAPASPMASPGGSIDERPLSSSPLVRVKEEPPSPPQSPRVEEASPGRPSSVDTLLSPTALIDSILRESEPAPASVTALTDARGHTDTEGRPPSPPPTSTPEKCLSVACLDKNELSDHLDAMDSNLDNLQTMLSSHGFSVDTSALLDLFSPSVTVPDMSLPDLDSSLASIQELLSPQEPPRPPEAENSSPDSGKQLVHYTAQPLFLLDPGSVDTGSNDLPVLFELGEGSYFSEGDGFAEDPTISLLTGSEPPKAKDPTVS
# Chain of ELF4 (Q99607 whole entry): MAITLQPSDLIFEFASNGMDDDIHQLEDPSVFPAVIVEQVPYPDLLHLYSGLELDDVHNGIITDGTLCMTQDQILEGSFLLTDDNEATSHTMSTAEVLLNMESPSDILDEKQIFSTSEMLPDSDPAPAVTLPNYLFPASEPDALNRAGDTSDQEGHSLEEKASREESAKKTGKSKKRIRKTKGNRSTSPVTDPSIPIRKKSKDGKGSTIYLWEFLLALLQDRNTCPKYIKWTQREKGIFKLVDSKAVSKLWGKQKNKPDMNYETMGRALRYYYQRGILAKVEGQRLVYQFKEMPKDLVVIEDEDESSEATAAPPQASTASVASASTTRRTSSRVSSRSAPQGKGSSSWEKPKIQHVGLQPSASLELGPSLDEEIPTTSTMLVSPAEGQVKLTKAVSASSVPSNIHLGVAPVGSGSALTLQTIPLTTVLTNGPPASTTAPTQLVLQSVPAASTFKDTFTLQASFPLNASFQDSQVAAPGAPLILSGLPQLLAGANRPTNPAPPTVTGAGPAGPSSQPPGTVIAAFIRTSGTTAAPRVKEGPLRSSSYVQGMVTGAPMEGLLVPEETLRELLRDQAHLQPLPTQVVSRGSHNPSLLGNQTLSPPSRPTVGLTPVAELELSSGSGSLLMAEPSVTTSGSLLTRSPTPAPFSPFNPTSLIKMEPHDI
# Chain of ETV1 (P50549 whole entry): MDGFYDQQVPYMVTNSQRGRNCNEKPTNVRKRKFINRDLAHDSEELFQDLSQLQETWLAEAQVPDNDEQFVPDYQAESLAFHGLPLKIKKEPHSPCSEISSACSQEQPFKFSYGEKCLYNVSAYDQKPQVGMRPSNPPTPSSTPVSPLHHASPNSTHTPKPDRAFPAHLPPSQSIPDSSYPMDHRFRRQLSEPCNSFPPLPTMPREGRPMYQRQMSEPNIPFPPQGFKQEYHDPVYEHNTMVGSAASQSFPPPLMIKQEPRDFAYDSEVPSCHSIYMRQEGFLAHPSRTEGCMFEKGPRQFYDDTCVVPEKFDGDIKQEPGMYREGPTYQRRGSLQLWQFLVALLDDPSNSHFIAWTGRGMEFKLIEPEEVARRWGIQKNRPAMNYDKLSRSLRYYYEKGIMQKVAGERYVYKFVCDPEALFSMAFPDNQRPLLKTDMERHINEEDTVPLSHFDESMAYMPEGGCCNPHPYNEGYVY
# Chain of ETV5 (P41161 whole entry): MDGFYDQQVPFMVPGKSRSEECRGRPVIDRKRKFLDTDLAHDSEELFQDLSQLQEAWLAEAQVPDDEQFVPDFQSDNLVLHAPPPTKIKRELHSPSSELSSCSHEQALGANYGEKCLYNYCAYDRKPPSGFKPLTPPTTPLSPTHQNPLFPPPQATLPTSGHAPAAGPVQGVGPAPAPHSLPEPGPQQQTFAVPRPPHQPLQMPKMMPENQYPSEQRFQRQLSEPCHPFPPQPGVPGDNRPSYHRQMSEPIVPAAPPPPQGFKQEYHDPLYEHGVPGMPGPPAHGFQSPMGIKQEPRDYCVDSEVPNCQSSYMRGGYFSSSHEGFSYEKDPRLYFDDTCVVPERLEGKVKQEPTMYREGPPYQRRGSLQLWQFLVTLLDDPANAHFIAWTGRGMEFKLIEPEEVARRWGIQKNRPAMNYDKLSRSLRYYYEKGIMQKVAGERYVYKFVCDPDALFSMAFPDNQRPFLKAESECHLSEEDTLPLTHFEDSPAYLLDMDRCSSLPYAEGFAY
# Chain of ELF1 (P32519 whole entry): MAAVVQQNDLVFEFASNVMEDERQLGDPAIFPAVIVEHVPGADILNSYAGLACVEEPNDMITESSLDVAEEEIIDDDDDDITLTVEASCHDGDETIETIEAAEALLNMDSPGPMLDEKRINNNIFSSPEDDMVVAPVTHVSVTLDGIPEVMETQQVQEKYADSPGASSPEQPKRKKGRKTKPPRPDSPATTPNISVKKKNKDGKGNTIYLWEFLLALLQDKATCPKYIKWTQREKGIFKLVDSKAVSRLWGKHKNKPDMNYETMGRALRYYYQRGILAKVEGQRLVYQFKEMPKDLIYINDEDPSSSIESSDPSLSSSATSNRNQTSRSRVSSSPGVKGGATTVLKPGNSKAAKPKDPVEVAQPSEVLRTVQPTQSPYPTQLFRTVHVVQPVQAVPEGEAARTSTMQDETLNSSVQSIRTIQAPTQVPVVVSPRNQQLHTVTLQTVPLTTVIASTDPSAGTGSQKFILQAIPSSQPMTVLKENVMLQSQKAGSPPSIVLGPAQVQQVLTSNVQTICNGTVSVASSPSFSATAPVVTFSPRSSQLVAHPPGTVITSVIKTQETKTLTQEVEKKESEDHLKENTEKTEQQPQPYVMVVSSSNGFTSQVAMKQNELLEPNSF
sequence,measurement,setting,value
CACGAA,binding signal,FLI1,"1.05 fold enrichment (6-mer frequency, TF over GST control)"
same,binding signal,ELK1,"1.15 fold enrichment (6-mer frequency, TF over GST control)"
same,binding signal,GABPA,"1.19 fold enrichment (6-mer frequency, TF over GST control)"
same,binding signal,ERG,"1.1 fold enrichment (6-mer frequency, TF over GST control)"
same,binding signal,ELF1,"1.11 fold enrichment (6-mer frequency, TF over GST control)"
same,binding signal,EHF,"1.07 fold enrichment (6-mer frequency, TF over GST control)"
same,binding signal,SPI1,"1.06 fold enrichment (6-mer frequency, TF over GST control)"
same,binding signal,ELK3,"1.03 fold enrichment (6-mer frequency, TF over GST control)"
same,binding signal,FEV,"1.09 fold enrichment (6-mer frequency, TF over GST control)"
same,binding signal,ETV5,"1.1 fold enrichment (6-mer frequency, TF over GST control)"
same,binding signal,HSF1,"1.39 fold enrichment (6-mer frequency, TF over GST control)"
same,binding signal,SPIC,"1.12 fold enrichment (6-mer frequency, TF over GST control)"
same,binding signal,ELF4,"1.2 fold enrichment (6-mer frequency, TF over GST control)"
same,binding signal,ELK4,"1.3 fold enrichment (6-mer frequency, TF over GST control)"
same,binding signal,ETV2,"1.18 fold enrichment (6-mer frequency, TF over GST control)"
same,binding signal,ELF3,"1.07 fold enrichment (6-mer frequency, TF over GST control)"
same,binding signal,ETV1,"1.14 fold enrichment (6-mer frequency, TF over GST control)"
